Compounds with a hit are over-represented: about 3.9% of the library has one in this group of screens.
Anthrax LF prot = Bacillus anthracis LF protease inhibitors, primary screen, biochemical, multiplex microsphere, MLPCN library. Lethal factor (Bacillus anthracis), P15917. multiplex microsphere protease cleavage assay. inhibition, % at 10 µM. hit rate 0.12% among 360,000. AID 588501, 2011
Autofluor counter = counter-screen for toxin protease inhibitors: compound fluorescence; compound autofluorescence counterscreen, microsphere flow cytometry; hits give high values; fluorescence intensity (no concentration beside the values); hit rate 3.1% among 360,000; in the data active means fluorescence intensity above about 16000; inconclusive means no clear call, values can overlap the other calls
3CLpro inhibitor = SARS-CoV 3CLpro protease inhibitors, primary screen, biochemical, quenched FRET. Replicase polyprotein 1ab (Severe acute respiratory syndrome coronavirus), P0C6X7. recombinant SARS-CoV 3CLpro, quenched FRET peptide cleavage. inhibition, % at 6 µM. hit rate 0.14% among 290,000; in the data active means inhibition above about 12%
BoNT F protease = BoNT/F light chain protease inhibitors, primary screen, biochemical, flow cytometry, MLPCN library; AID 588497, 2011; inhibition, % at 10 µM; hit rate 0.22% among 360,000; Multiplex microsphere protease cleavage assay; Botulinum neurotoxin type F light chain protease (Clostridium botulinum); in the data active means inhibition above about 35%, passing the limit was not always enough; inconclusive means no clear call, values can overlap the other calls
CCHFV vOTU inh = CCHFV vOTU protease inhibitors, primary screen, biochemical, Pep-AMC substrate, fluorescence. Crimean-Congo hemorrhagic fever virus L polyprotein viral ovarian tumor (vOTU) protease …. inhibition, % at 11.5 µM. hit rate 0.55% among 370,000; in the data active means inhibition above about 30%
BoNT A protease = BoNT/A light chain protease inhibitors, primary screen, biochemical, flow cytometry, MLPCN library; Botulinum neurotoxin type A light chain protease (Clostridium botulinum A str. ATCC 3502); multiplex microsphere protease substrate cleavage; inhibition, % at 10 µM; hit rate 0.17% among 360,000; AID 588499, 2011
A number is an active result; 0 = inactive; ? = inconclusive; - = not tested or not shown. Unless noted, no stated cut-off is given here; in the data, active means inhibition above about 30%; inconclusive means no clear call, values can overlap the other calls; inactive means below that.

SMILES	Anthrax LF prot	Autofluor counter	3CLpro inhibitor	BoNT F protease	CCHFV vOTU inh	BoNT A protease
Cc1cc(C(=O)CSc2nnc(-c3ccccc3)n2C)c(C)n1C	0	22200	0	0	0	0
O=[N+]([O-])c1nccn1CC(O)CCN1CCOCC1 (stereo unspecified)	-	-	-	-	0	-
COc1ccc(/C=C/C(=O)c2ccc(Cl)cc2)c(OC)c1	0	18548	0	0	0	0
COC(=O)C[C@@H]1CC[C@H]2[C@@H](COc3ccc(NC(=O)Nc4ccc(C)cc4)cc3C(=O)N2C)O1	-	-	-	-	0	-
Cc1ccc(C(c2sc3nc(C)nn3c2O)N2CC(C)OC(C)C2)cc1 (stereo unspecified)	0	0	0	0	0	0
COc1cccc(C(=O)N2CCC(Oc3cccnc3)CC2)c1	-	-	-	-	0	-
CC1CC(=O)c2cnc(Nc3ccccc3)nc2C1 (stereo unspecified)	0	22489	0	0	0	0
c1ccc(COc2cccc(CN3CCN(c4ccccn4)CC3)c2)cc1	0	20483	0	0	0	0
CC(=O)Nc1ccc(S(=O)(=O)NCc2ccc3[nH]c(C)cc3c2)cc1	0	0	0	0	0	53
CC(C)C[C@H]1COc2cccc(F)c2S(=O)(=O)N1Cc1cn(Cc2ccc(Cl)cc2)nn1	-	-	-	-	0	-
COc1cccc(C(=O)Cn2c(N3CCOCC3)nc3c2c(=O)n(C)c(=O)n3C)c1	0	16198	0	0	0	0
COC(=O)[C@H]1C[C@@]2(N3CCCC3)c3ccccc3N[C@H]2N1S(C)(=O)=O	-	-	-	-	0	-
CN1CCN(Cc2nc3ccccc3n2C)CC1	0	19606	0	0	0	?
CC1CCCC(C)N1CCNC(=O)Nc1ccc(Cl)cc1 (stereo unspecified)	0	22625	0	0	0	0
CCOC(=O)CN1C(=O)N(c2ccc(OC)cc2)[C@H]2CC3c4ccccc4C[C@]3(C)[C@@H](C(=O)N(C)C3CCCCC3)C[C@H]21 (stereo partly specified)	-	-	-	-	0	-
CC(COc1ccc(CC#N)cc1)CN1CCC(C(O)(c2ccccc2)c2ccccc2)CC1 (stereo unspecified)	-	-	-	-	0	-
COC(=O)c1cc(-c2ccc(F)cc2OCc2ccccc2)c(=O)n2c1CCC2	-	-	-	-	0	-
COc1cc(C(=O)Nc2ccc(Br)cc2C(=O)c2cc(OC)c(OC)c(OC)c2)cc(OC)c1OC	0	24193	0	0	0	0
COc1ccc(CCNC(=O)C2CCN(Cc3nc(-c4ccccc4C)oc3C)CC2)cc1OC	0	22311	0	0	0	0
Cc1oc(-c2ccccc2F)nc1CN1CCC(C(=O)NC2CCCc3ccccc32)CC1 (stereo unspecified)	0	0	0	0	0	0
CCN1CCN(c2oc(-c3ccc(OC)cc3)nc2C#N)CC1	0	16578	0	0	0	0
COc1ccccc1-c1nc(C#N)c(N2CCN(c3ccccc3)CC2)o1	0	0	0	0	0	0
Cc1cc(N2CCN(CC(C)(C)O)C[C@@H]2C)ccc1N1CCN(CC(C)(C)O)[C@@H](C)C1	-	-	-	-	0	-
CCCCOc1ccccc1C1C(C(=O)OC)=C(C)N(C)C(C)=C1C(=O)OC	0	22647	0	0	0	0
CCn1c(COc2ccc(Cl)c(C)c2)nnc1SCC(=O)N1CCCC1	0	20792	0	0	0	?
SMILES	Anthrax LF prot	Autofluor counter	3CLpro inhibitor	BoNT F protease	CCHFV vOTU inh	BoNT A protease
CN(C)S(=O)(=O)c1cccc(C(=O)N/N=C\c2ccnc3ccccc23)c1	-	-	-	-	0	-
CCn1c(SCC(=O)NCc2cccs2)nnc1-c1cccs1	0	23563	0	0	0	0
Cc1oc2c(c(C)cc3oc(=O)c(CC(=O)N[C@@H](C)C(=O)O)c(C)c32)c1C	0	0	0	0	0	0
CN1CCCCC(NC(=O)C2CCCCC2)C1=O (stereo unspecified)	-	-	-	-	0	-
CN(C)CC(O)COc1cccc(OCC(O)CN(C)C)c1 (stereo unspecified)	0	0	0	0	0	0
Cc1ccc(N=Cc2cc(Cl)cc(Cl)c2O)nc1	0	0	0	35	0	0
COC(=O)c1cc([N+](=O)[O-])c(-n2cncn2)c([N+](=O)[O-])c1	0	0	0	0	0	0
COc1cccc(OCc2cc(C(=O)N(C)C3CC(C)(C)NC(C)(C)C3)no2)c1	0	0	0	0	0	0

Screening data: PubChem, several laboratories
